High-throughput results deposited in PubChem BioAssay by National Center for Advancing Translational Sciences (NCATS).
Most compounds without a hit are left out; they make up all but 9.9% or so of the library.
HPGD inh: blocks human HPGD enzyme activity. P15428. purified HPGD, NADH fluorescence kinetic, PGE2 substrate. Potency, µM, for inactives: at the highest dose activity change, negative = inhibition, hits mostly inhibitors. actives 4.3% (n = 150,000). AID 894
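NADH formation kinetics: reaction with 30 uM PGE2 and 1 mM NAD+ (final), 20 nM enzyme, Tris-HCl pH 8 with Tween 20, after 15 min compound preincubation at room temperature. Fluorescence change, last versus first of five reads.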
Tau FP inhib: inhibitors of human tau fibril formation. actives 0.39% (n = 280,000). AID 1468. P10636. K18 P301L tau heparin fibrillization, Alexa594 FP, 6 h. Potency, µM (top dose mostly 57.7 µM), inactives show at the top dose activity, negative = inhibition, usual class: inhibitors; active = well fitted curve in the direction sought with a large enough effect; inconclusive = small, poorly fitted or top-dose-only effect, or another doubt; inactive = no such curve, though single readings can be large; an effect the other way counts as inactive or inconclusive; note: nearly all actives have a fitted effect of over 55% in size
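FP of Alexa 594-tau after heparin (20 uM) induction. Substrate: human K18 P301L, 15 uM unlabeled, 0.24 uM labeled. Buffer 100 mM sodium acetate pH 7. 6 hr, 37 C.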
Tau fluor counter: counter-screen for tau fibril formation inhibitors; tau K18 P301L Alexa594 fluorescence, heparin fibrillization; Potency, µM (highest dose often 57.7 µM), for inactives: at the highest dose activity change, negative = decrease; actives 0.93% (n = 280,000); AID 1463; active = well fitted curve in the direction sought with a large enough effect; inconclusive = small, poorly fitted or top-dose-only effect, or another doubt; inactive = no such curve, though single readings can be large; an effect the other way counts as inactive or inconclusive; note: nearly all actives have a fitted effect of over 55% in size
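Human tau K18 P301L (15 uM unlabeled, 0.24 uM Alexa 594-labeled) in 100 mM sodium acetate pH 7 with 20 uM heparin, 6 hr at 37 C. ThT 30 uM added, 1 hr ambient; Alexa 594 FP and total fluorescence read at 555/632 nm.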
KDM4E inh: inhibitors of human JMJD2E histone demethylase | B2RXH2 | JMJD2E catalytic domain, FDH-coupled NADH fluorescence (FDH is formaldehyde dehydrogenase) | Potency, µM (doses to about 57.1 µM), for inactives: at the highest dose activity change, negative = inhibition, most hits filed as inhibitors | actives 1.6% (n = 230,000);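 note: 0% = wells with enzyme and -100% = buffer wells without enzyme; nearly all actives have a fitted effect of over 50% in size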
ALDH1A1 block: blocks purified human ALDH1A1 activity | actives 7.3% (n = 220,000) | P00352 | Purified ALDH1A1, NADH fluorescence, propionaldehyde substrate | AID 1030 | Potency, µM (top dose mostly 75.3 µM), inactives show at the top dose activity, negative = inhibition, most hits filed as inhibitors;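 note: plate controls were no enzyme wells and a reference inhibitor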
Target sequence (P00352 whole entry, looked up): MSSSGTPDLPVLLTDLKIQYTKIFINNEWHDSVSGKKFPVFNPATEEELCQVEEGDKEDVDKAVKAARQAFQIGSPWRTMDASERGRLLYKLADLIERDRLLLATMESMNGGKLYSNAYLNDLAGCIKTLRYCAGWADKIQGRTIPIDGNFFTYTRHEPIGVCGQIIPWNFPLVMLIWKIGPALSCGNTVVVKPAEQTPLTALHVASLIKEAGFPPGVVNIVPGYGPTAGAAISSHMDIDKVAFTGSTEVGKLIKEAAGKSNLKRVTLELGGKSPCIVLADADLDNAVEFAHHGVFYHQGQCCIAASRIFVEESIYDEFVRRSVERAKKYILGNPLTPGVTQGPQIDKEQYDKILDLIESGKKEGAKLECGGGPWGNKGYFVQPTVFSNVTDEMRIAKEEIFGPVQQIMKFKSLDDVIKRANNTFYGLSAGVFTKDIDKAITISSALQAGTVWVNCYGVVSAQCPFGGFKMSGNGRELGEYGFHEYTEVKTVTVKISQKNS
Tau ThT inhib: inhibitors of human tau fibril formation, thioflavin T binding | AID 1460 | recombinant tau K18 P301L (four-repeat tau fragment), heparin-induced fibrillization, ThT fluorescence | P10636 | Potency, µM (highest dose often 57.4 µM), without a hit: at the top dose activity, negative = inhibition, hits mostly inhibitors | actives 2.1% (n = 270,000); active = well fitted curve in the direction sought with a large enough effect; inconclusive = small, poorly fitted or top-dose-only effect, or another doubt; inactive = no such curve, though single readings can be large; an effect the other way counts as inactive or inconclusive; note: nearly all actives have a fitted effect of over 55% in size
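K18 P301L tau (15 uM + 0.24 uM Alexa 594-tagged), heparin 20 uM, NaOAc pH 7, 6 h 37 C; ThT 30 uM, 1 h RT, ex 450/em 510 nm.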
* marks the source's active call; other numbers are inactive results; u = inconclusive; x = no result shown; [ ] = remark or other dose. Unless noted, calls come from the whole dose curve; as a rule, active = well fitted inhibition curve with a large enough effect (not every such curve was filed as active); inconclusive = small, poorly fitted or top-dose-only effect, or another doubt; inactive = no such curve, though single readings can be large or run the other way. Unless noted, % is set by controls: 0 for no effect and ±100 for the full control effect; potency is the fitted concentration of half-maximal effect.

SMILES | HPGD inh | Tau FP inhib | Tau fluor counter | KDM4E inh | ALDH1A1 block | Tau ThT inhib
Cc1ccc2c(c1)-c1ncc(C(=O)c3ccccc3O)cc1CO2 | x | 0% | -20% | x | x | -14%
CCCc1nc2c(sc3nc4c(cc32)COC(C)(C)C4)c(=O)n1CCN(C)C | x | -2% | 0% | 8% | u | 3%
C[C@@]1(C(NC(=O)Cc2ccccc2)c2ccc(-c3ccccc3)cc2)C[C@H]1C1CCCCC1 (some centres undefined) | -3% | 3% | -3% | -15% | 6% | -5%
CCCCCCC#CC1C=CC(OC(C)=O)C(COC(C)=O)O1 (centres undefined) | x | -9%[11.6 µM] | -15%[11.6 µM] | x | 3.2µM* | u
Cc1ccc(C)c(NC(=O)C(Sc2nnc(-c3cccs3)o2)c2ccccc2)c1 (centres undefined) | x | u | -28% | -1% | u | u
Cc1cc(C)c2c(-n3cccc3)c(C(=O)O)sc2n1 | -21% | -8% | -12% | -6% | 22µM* | u
COc1ccc(CNC(=O)c2c(O)c3cccc4c3n(c2=O)CCC4)cc1OC | -17% | 13% | 6% | 20% | 1% | 13%
O=C(/C=C/c1cccc(O)c1)c1cccnc1 | x | 13% | 5% | -13% | 1% | -15%
COc1ccc(CCN2C(=O)CC(NCc3ccc4c(c3)OCO4)C2=O)cc1OC (centres undefined) | -8% | 8% | -13% | 2% | 25µM* | -15%
CCOC(=O)c1cc(-c2ccccc2)n(-c2cccc(C(=O)N(CC)c3ccccc3)c2)c1C | x | -4% | -3% | x | x | u
CCOc1ccc(NC2c3ccccc3C(=O)N2Cc2ccco2)cc1 (centres undefined) | -21% | 7% | -3% | -6% | 5.6µM* | 2%
Cc1ccc(Cl)cc1N1CCN(CCNC(=O)Nc2ccc(Cl)cc2)CC1 | x | 13µM* | u | x | x | -1%
Nn1c(SCC(=O)N2CCN(S(=O)(=O)c3ccc(Cl)cc3)CC2)nnc1-c1cccs1 | -10% | -2% | -6% | -9% | -2% | -3%
CC1=CC(=O)C(C(C)C)=C/C1=N/OS(=O)(=O)c1ccccc1 | x | u | u | 1% | x | 14µM*
Cc1ccc2[nH]c(C)c(/C=N/Nc3nc4ccccc4s3)c2c1 | -16% | u | 10µM*[quencher] | -10% | 11% | 14µM*
Cc1cccc(-c2nc3c(c(=O)c4ccccc4n3C)c(=O)n2-c2ccccc2)c1 | x | -3% | 8% | 1% | x | 3%
N=C1/C(=C\c2coc3ccccc3c2=O)C(=O)N=C2SC(c3ccncc3)=NN12 | x | u | -24% | 281% | x | 13µM*
CC1CCc2c(C(=O)NCC3CCCO3)csc2C1 (centres undefined) | 7.9µM* | 5% | 0% | -1% | u | 8%
CCC(=O)Nc1ccc(C(=O)Cn2ncc(Cl)c(Cl)c2=O)cc1 | x | u | -25% | -29% | 2.2µM* | u
COc1cccc(C(=O)NC(=S)Nc2ccc3c4c(cccc24)CC3)c1 | -9% | -3% | u | -1% | 14µM* | u
N#Cc1ccccc1Sc1ccccc1C(=O)OCC(N)=O | x | u | -15% | -26% | -7% | -9%
COc1ccc(N=c2oc3c(OC)cccc3cc2C(=O)NCc2ccco2)cc1OC | -15% | 5% | -12% | -9% | 0.35µM* | u
Clc1ccccc1-c1nn2c(-c3ccncc3)nnc2s1 | 11µM* | -6% | -3% | 4% | 11µM* | -11%
COc1ccc(F)cc1S(=O)(=O)NCC(c1ccco1)S(=O)(=O)c1cccs1 (centres undefined) | x | -9% | -10% | x | x | -3%
Cc1cc(=O)[nH]c(SCC(=O)c2c(N)n(C)c(=O)n(C)c2=O)n1 | -9% | -2% | -1% | 3% | -1% | -16%
Cc1c(/C=N/Nc2ccc(F)cc2)c(O)n(C)c(=O)c1C#N | x | u | -27% | u | 3.5µM* | 14µM*
CN(C)c1ccc(N=Cc2nc(-c3ccccc3)oc2O)cc1 | -12% | -9% | u | -2% | -3% | 2.2µM*
